Experimental findings from PubChem BioAssay (Tox21) are described below.

“And” between values parts separate entries of the source, which are not always exact repeats. Equal entries are not always repeated. Results filed as inconclusive are left out. Where a structure was tested more than once in an assay, its records may differ in their call. The source made the active and inactive calls. Unless noted, the call rests on the fitted dose curve; in most records, active means well fitted curve in the direction sought with a large enough effect in the repeat runs; inconclusive means weak or mixed curves; inactive means no such curve, though single readings can be large; an effect the other way counts as inactive or inconclusive. Starred links: 1 amine or outer side, 2 acyl side, 3 side chain; linkers in the order of their positions; H or OH if unused. Positions of bridges follow the written chain, without caps; N, C: chain ends. Non-standard residues stand in square brackets, D forms with d. Residues, ends and D or L forms follow the SMILES beside them. Chains are numbered I, II in the order given. Actinocin(9to1) = Cc1c2oc3c(C)ccc(C(=O)[*:1])c3nc-2c(C(=O)[*:2])c(N)c1=O; NMeV = CN[C@H](C(=O)O)C(C)C; Sar = CNCC(=O)O

Assay [1] can be described thus: qHTS assay for small molecules that induce genotoxicity in human embryonic kidney cells expressing luciferase-tagged ATAD5 (AID 651632). Further: nearly all actives have a fitted effect of over 15% in size. Further: potency means the concentration at half of the fitted maximal effect. The procedure, abridged: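 Reporter cells (HEK293T) express luciferase-tagged ATAD5, a protein that accumulates after DNA damage. Treat 16 hr at 37C/5% CO2, add Amplite, wait 30 min at RT, and read luminescence.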
Assay [2] in a line: qHTS assay for small molecule agonists of the p53 signaling pathway - cell viability (AID 651633; calls by dose curve; further: nearly all actives have a fitted effect of over 30% in size; further: potency means the concentration at half of the fitted maximal effect). The method in brief:
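p53RE-bla cells, seeded at 4,000 per well and rested 5 h at 37 C/5% CO2, received compounds in DMSO for 16 h at 37 C. CellTiter-Glo was then added, and luminescence was read after 30 min at room temperature to gauge cytotoxicity.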

Assay [3] can be described thus: qHTS assay for small molecules that induce genotoxicity in human embryonic kidney cells expressing luciferase-tagged ATAD5 - cell viability (AID 651634; calls by dose curve; further: nearly all actives have a fitted effect of over 25% in size; further: potency means the concentration at half of the fitted maximal effect). The method in brief:
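Seeding of 2,000 HEK293T ATAD5-luciferase cells per well preceded pin-tool compound transfer. Plates sat 15.5 hr at 37C under 5% CO2, then fluorescence was read after 30 min with CellTiter-Fluor.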

The nature of assay [4]: qHTS assay for small molecule disruptors of the mitochondrial membrane potential - cell viability (AID 720634; calls by dose curve; further: nearly all actives have a fitted effect of over 20% in size; further: potency means the concentration at half of the fitted maximal effect). The method in brief: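 Measuring cytotoxicity alongside mitochondrial potential, the screen quantified ATP by luminescence in HepG2 cells after 1 hr compound incubation and a 30 min room-temperature CellTiter-Glo step.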
The nature of assay [5]: qHTS assay for small molecule disruptors of the mitochondrial membrane potential (AID 720635). Further: potency means the concentration at half of the fitted maximal effect. The method in brief: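 HepG2 cells (2,000/well) attached overnight at 37C, then took compound for 1 hr at 37C, 5% CO2. Mito-MPS dye was added for 30 min; fluorescence was read at 490/535 nm (monomers) and 540/590 nm (aggregates).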
Assay [6] in a line: qHTS assay to test for compound auto fluorescence at 590 nm (red) in HepG2 cells (AID 720674). The procedure, abridged: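 Compound auto-fluorescence is scored relative to Rose Bengal sodium, measured at 540/590 nm in live HepG2 cultures after 1 hr compound contact (37 C, 5% CO2).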
A short description of assay [7]: qHTS assay to test for compound auto fluorescence at 535 nm (green) in HepG2 cells (AID 720675).
Assay [8] is described as follows: qHTS assay to test for compound auto fluorescence at 460 nm (blue) in HEK293 cells (AID 720678). The procedure, abridged:
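HEK293 cells (2,000/well, medium with 10% dialyzed FBS) attached 4-5 hr, then exposed to compound overnight at 37C, 5% CO2. Blue fluorescence read at 405/460 nm, with triamterene as reference fluorophore.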

Assay [9] can be described thus: qHTS assay to test for compound auto fluorescence at 590 nm (red) in HEK293 cells (AID 720679). The method in brief:
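HEK293 cells (2,000/well, 10% dialyzed FBS) attached 4-5 hr, then dosed with compound or DMSO and incubated overnight at 37C, 5% CO2. Red fluorescence read at 540/590 nm, Rose Bengal sodium as reference fluorophore.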

The nature of assay [10]: qHTS assay for small molecule agonists of the p53 signaling pathway (AID 651631; calls by dose curve; further: nearly all actives have a fitted effect of over 15% in size; further: potency means the concentration at half of the fitted maximal effect). The procedure, abridged: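 Fluorescence intensity from cleaved LiveBLAzer B/G substrate (2 h, room temperature) served as the signal. Beforehand, HCT-116 reporter cells bearing p53 response elements were treated 16 h at 37 °C with DMSO-dissolved compounds.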
On the % scale 0 is the no-effect control and ±100 the full control effect.

Consider `CCC(=O)/C=C/C1C(C)=CCCC1(C)C` (stereo not given), for which the Potency entry in [1], in assay [2], in [3], in assay [4], in assay [7] and in assay [8] was “inactive” in each case. The Potency in [5] is 27.3 µM (active). Further, the call in assay [6] and in assay [9] was inactive.
Take `Cc1c2oc3c(C)ccc(C(=O)N[C@@H]4C(=O)N[C@H](C(C)C)C(=O)N5CCC[C@H]5C(=O)N(C)CC(=O)N(C)[C@@H](C(C)C)C(=O)O[C@@H]4C)c3nc-2c(C(=O)N[C@@H]2C(=O)N[C@H](C(C)C)C(=O)N3CCC[C@H]3C(=O)N(C)CC(=O)N(C)[C@@H](C(C)C)C(=O)O[C@@H]2C)c(N)c1=O` (I: T[dV]P[Sar][NMeV] / II: T[dV]P[Sar][NMeV]; ester I:1-I:C, II:1-II:C; linker I:N-II:N via Actinocin(9to1)): the Potency in assay [10] was 5.3 nM (active) and 2.7 nM (active); in assay [3], 16.8 nM (active) and 23.7 µM (active). The Potency entry in assay [1] and in assay [7] was “inactive” in each case. Further, the result in [6] and in assay [9] was inactive.
As for `CCC(C)(C)C(=O)O[C@H]1C[C@@H](C)C=C2C=C[C@H](C)[C@H](CC[C@@H]3C[C@@H](O)CC(=O)O3)[C@H]21`, the Potency result in [1], in assay [3], in [7] and in assay [8] was “inactive” in each case. The Potency result in [2] is “inactive and 61.1 µM (active)”. For the same molecule, the molecule was called inactive in assay [6] and in assay [9].
Turning to `COc1ccc(COC(C)=O)cc1`, the Potency entry in [1], in [2], in [3], in [5], in assay [7] and in [8] was “inactive” in each case. Besides, the molecule was called inactive in [6] and in [9].
Turning to `CCCN[C@H]1CCc2nc(N)sc2C1`, the Potency entry in assay [10], in [2], in assay [3], in [4], in assay [5] and in [7] was “inactive” in each case. Moreover, the Potency result in assay [8] is “inactive”. The result in [6] and in assay [9] was inactive.
`CC(C)CCOC(=O)c1ccc(N(C)C)cc1`: the Potency result in [10], in [3], in assay [7] and in assay [8] was “inactive” throughout. For the same molecule, in [1], the Potency was 13.3 µM (active). Besides, the call in assay [6] and in assay [9] was inactive.
`CCCCCCCCCCCCCCCCCl`: the Potency result in assay [1], in [2], in [3] and in assay [4] was “inactive” each time. Besides, the fluorescence, relative to Rose Bengal in assay [6] is -0.733% [at 18.6 µM] (inactive). Further, the fluorescence, % of fluorescein control in assay [7] is -0.021% [at 18.6 µM] (inactive). In [8], the fluorescence, % of triamterene was 0.0135% [at 18.6 µM] (inactive). Also, in assay [9], the fluorescence, % of fluorescent control is 0.199% [at 18.6 µM] (inactive).
For the molecule `CC(=O)CC(=O)Nc1ccc2[nH]c(=O)[nH]c2c1`, the Potency entry in assay [1], in [2], in assay [3], in assay [4], in [5] and in [7] was “inactive” each time. Besides, the Potency result in [8] is “inactive”. The result in assay [6] and in [9] was inactive.
Take `NC12CC3CC(CC(C3)C1)C2`: the Potency entry in assay [1], in assay [2], in [3], in assay [4] and in assay [7] was “inactive” each time. For the same molecule, the molecule was classed as inactive in assay [6] and in [9].
`Cc1c(O)cccc1C(=O)N[C@@H](CSc1ccccc1)[C@H](O)CN1C[C@H]2CCCC[C@H]2C[C@H]1C(=O)NC(C)(C)C`: the Potency result in assay [1], in assay [7] and in [8] was “inactive” throughout. For the same molecule, the Potency is 21.1 µM (active) in assay [2]; 21.1 µM (active) and 23.7 µM (active) in assay [3]; 10.6 µM (active) and 7.49 µM (active) in [5]. For the same molecule, the call in [6] and in assay [9] was inactive.
Turning to `CCCCC(CC)COC(=O)CC(C(=O)OCC(CC)CCCC)S(=O)(=O)O` (stereo not given), the Potency result in assay [1], in assay [3], in [4], in [7] and in [8] was “inactive” in each case. Also, the Potency was 29.8 µM (active) and 58.8 µM (active) and 61.1 µM (active) in assay [2]; 58.8 µM (active) in assay [5]. Moreover, the molecule was classed as inactive in assay [6] and in assay [9].
With `O`, the Potency result in [10], in assay [3] and in assay [7] was “inactive” each time. The Potency in assay [5] was 31 µM (active). Also, the molecule was called inactive in assay [6] and in assay [9].
As to `CC(C)(C)NC(=O)[C@@H]1CN(Cc2cccnc2)CCN1C[C@@H](O)C[C@@H](Cc1ccccc1)C(=O)N[C@H]1c2ccccc2C[C@H]1O`, the Potency result in assay [10], in assay [7] and in [8] was “inactive” throughout. Also, the Potency in assay [5] was 7.5 µM (active). For the same molecule, the result in assay [6] and in assay [9] was inactive.
In the case of `Oc1c(Cl)cc(Cl)cc1Sc1cc(Cl)cc(Cl)c1O`, the Potency in assay [10] was 11.9 µM (active) and 34.9 µM (active) and 21.7 µM (active); in assay [3], 11.9 µM (active) and 30.7 µM (active) and 48.6 µM (active). In addition, the Potency entry in [1] and in assay [7] was “inactive” throughout. The result in [6] and in assay [9] was inactive.
Take `CC(=O)Nc1ccc(C(=O)CCl)cc1`: the Potency entry in assay [10] is “inactive and 24.3 µM (active)”; in assay [1], “inactive and 24.3 µM (active)”; in assay [4], “inactive and 27.3 µM (active)”; in [5] it was “inactive and 27.3 µM (active)”. Further, the result in assay [6] and in assay [9] was inactive. Besides, the Potency result in assay [7] and in [8] was “inactive” each time.
As to `COc1nc(C)nc(Cl)c1NC1=NCCN1`, the Potency entry in assay [1], in assay [2], in [3], in assay [4] and in [5] was “inactive” throughout. Besides, in assay [6], the fluorescence, relative to Rose Bengal was 0.0093% [at 18.6 µM] (inactive). For the same molecule, the fluorescence, % of fluorescein control in [7] was -0.17% [at 18.6 µM] (inactive). The fluorescence, % of triamterene in assay [8] is 0.0425% [at 18.6 µM] (inactive). Further, the fluorescence, % of fluorescent control in assay [9] is -0.0076% [at 18.6 µM] (inactive).
In the case of `c1cc(C(c2ccc(OCC3CO3)cc2)C(c2ccc(OCC3CO3)cc2)c2ccc(OCC3CO3)cc2)ccc1OCC1CO1` (stereo not given), the Potency entry in assay [1], in [2], in [3], in [4], in assay [5] and in assay [7] was “inactive” in each case. Besides, the molecule was called inactive in assay [6] and in assay [9].
